Bioassay records as filed in PubChem BioAssay.
Compounds with a hit are over-represented: about 7.4% of the library has one in this group of screens.
NPC1 promoter act = qHTS Assay for NPC1 Promoter Activators; Potency, µM (series often up to 9.22 µM), without a hit: at the top dose activation, actives largely listed as activators; Huh7 NPC1 promoter luciferase reporter, 24 h; actives 2.4% (n = 320,000); also: % of control where 0% means no effect; nearly all actives have a fitted effect of over 60% in size
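Luminescence from an NPC1 promoter-driven luciferase reporter in stably transfected Huh7 cells was measured after 24 h compound treatment at 37 °C, followed by 10 min ambient incubation with luciferase detection reagent.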
SMN2 splice enh = qHTS Assay for Enhancers of SMN2 Splice Variant Expression; HEK293 SMN2-luciferase splicing reporter, luminescence, 30-36 h; Potency, µM (doses to about 46.1 µM), for the others: at the highest dose activity change, positive = activation, actives largely listed as activators; actives 2.8% (n = 210,000); AID 1458, 2008; also: % of control where 0% means no effect; nearly all actives have a fitted effect of over 55% in size
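HEK293 cells carry an SMN2 […]–luciferase reporter in which exon 7 inclusion puts luciferase in frame. Cells were plated 10-12 h before compound addition, then incubated 30-36 h at 37C. ONE-Glo luminescence was read; sodium butyrate at 4.5 mM final served as control.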
FLuc counter = qHTS profiling assay for firefly luciferase inhibitor/activator using purifed enzyme and Km concentrations of substrates (counterscreen for miR-21 project); purified FLuc, Km substrates, luminescence inhibition; Luciferin 4-monooxygenase (Photinus pyralis), P08659; actives 6.9% (n = 360,000); Potency, µM (top dose mostly 57.5 µM), for inactives: at the top dose activity change, negative = inhibition, usual class: inhibitors;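 also: plate controls were vehicle for no effect and reference inhibitor for full effect; nearly all actives have a fitted effect of over 55% in size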
Target sequence (P08659 whole entry, looked up): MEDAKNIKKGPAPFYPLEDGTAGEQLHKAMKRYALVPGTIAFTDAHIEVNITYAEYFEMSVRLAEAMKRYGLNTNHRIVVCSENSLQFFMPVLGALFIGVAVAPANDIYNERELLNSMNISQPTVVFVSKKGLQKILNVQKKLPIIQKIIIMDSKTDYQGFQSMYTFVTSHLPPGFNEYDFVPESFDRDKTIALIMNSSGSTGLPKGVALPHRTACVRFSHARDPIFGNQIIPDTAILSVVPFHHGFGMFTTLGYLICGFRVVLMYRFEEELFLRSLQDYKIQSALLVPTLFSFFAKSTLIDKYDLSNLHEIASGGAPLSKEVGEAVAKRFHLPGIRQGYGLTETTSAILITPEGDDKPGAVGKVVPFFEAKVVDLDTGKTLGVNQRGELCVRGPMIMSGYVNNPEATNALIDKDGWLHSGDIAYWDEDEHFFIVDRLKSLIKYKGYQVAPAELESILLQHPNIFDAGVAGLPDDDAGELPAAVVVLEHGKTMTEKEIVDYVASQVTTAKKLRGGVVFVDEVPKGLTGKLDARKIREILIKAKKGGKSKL
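Purified P. pyralis luciferase (10nM final) with 10uM D-luciferin and 10uM ATP (Km levels) in 50mM Tris acetate pH 7.5, 10mM Mg acetate, 0.01% Tween-20, 0.05% BSA; qHTS 6-point titration, ~60 µM downward; luminescence read.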
ELG1 genotox = qHTS screen for small molecules that induce genotoxicity in human embryonic kidney (HEK293T) cells expressing luciferase-tagged ELG1; HEK293T ELG1-luciferase reporter, luminescence, 16 h; actives 1.3% (n = 330,000); Potency, µM (titrated, usually from 46 µM), inactives show at the top dose activity change, positive = activation, actives largely listed as activators; AID 504466, 2011; also: % of control where 0% means no effect; nearly all actives have a fitted effect of over 60% in size
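DMSO vehicle served as control against compound-treated ELG1-luciferase HEK293T cells; exposure lasted 16 hr at 37 °C and 5% CO2, followed by ONE-Glo luminescence detection after 30 min.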
Rab9 promoter act = qHTS Assay for Rab9 Promoter Activators; actives 2.8% (n = 320,000); Huh7 Rab9 promoter-luciferase reporter, luminescence, 24 h; Potency, µM (highest dose often 9.22 µM), for inactives: at the top dose activation, negative = inhibition, most hits filed as activators; also: % of control where 0% means no effect; nearly all actives have a fitted effect of over 60% in size
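Rab9 promoter-driven luciferase in stably transfected Huh7 cells; 1500 cells/well rested 2 h, exposed to compound in DMSO for 24 h at 37 °C, 5% CO2. Luminescence read 10 min after adding luciferase reagent at ambient temperature.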
Luc counter = Counterscreen for Luciferase (Kinase-Glo TM) Inhibition; Kinase-Glo luciferase, ATP luminescence, 8 min; Potency, µM (highest dose often 38.3 µM), without a hit: top-dose activity change, negative = inhibition, most hits filed as inhibitors; actives 0.28% (n = 200,000); AID 1379, 2008; also: % is scaled to controls: 0 for no effect and ±100 for the full control effect; nearly all actives have a fitted effect of over 60% in size
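Substrate mix (final 50 mM imidazole pH 7.2, 50 mM KCl, 7 mM MgCl2, 10 uM ATP, 0.01% Tween 20, 0.05% BSA) plus pin-tool compound, then Kinase-Glo detection mix; 8 min ambient, luminescence read.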
Numbers without * were called inactive; u = inconclusive; x = not tested or not shown; [ ] = dose if it differs, or a comment. Calls follow the shape of the dose curve; as a rule, active = well fitted curve in the direction sought with a large enough effect; inconclusive = small, poorly fitted or top-dose-only effect, or another doubt; inactive = no such curve, though single readings can be large; an effect the other way counts as inactive or inconclusive. Potency is read from the fitted curve at half-maximal effect.

SMILES	NPC1 promoter act	SMN2 splice enh	FLuc counter	ELG1 genotox	Rab9 promoter act	Luc counter
CCc1ccc(CCC(=O)Nc2ccccc2C(=O)O)o1	u	u	19µM*	u	u	-3%
COCCNC(=O)c1cc(-c2cccs2)on1	24%	17%	u	15µM*	3.2µM*	-1%
COc1cc(C(=O)N/N=C/c2ccc3c(c2)c2ccccc2n3C)ccc1O	-15%	x	11µM*	-9%	0%	x
c1ccn(-c2ccc(-c3ccn[nH]3)cc2)c1	u	u	11µM*	18%	u	-4%
CSc1cccc(-c2nnc(NC(=O)c3cccc(N4C(=O)CCC4=O)c3)o2)c1	0%	x	27µM*	-10%	-3%	x
O=C(NCCCCNC(=O)c1ccc(F)cc1)c1ccc(F)cc1	-3%	x	1%	3%	3%	x
COc1ccc(NS(=O)(=O)c2cccc(C(=O)O)c2)cc1S(=O)(=O)N1CCOCC1	x	x	x	0%	x	x
CC1CCc2sc(C(=O)NCc3ccccn3)cc2C1 (stereo not given)	25%	x	19µM*	18µM*	u	x
CSc1ccc(CCNC(=O)Cn2nc(C)n3c(cc4sccc43)c2=O)cc1	x	-7%	-2%	x	x	x
CN(C)c1ccc(N2CC(C)(C)C2=O)cc1	12%	21%	u	3%	22%	1%
COC(=O)c1cc(NC(=O)Nc2cccc(Cl)c2)ccc1Cl	12%	-7%	30µM*	-10%	9%	0%
COc1ccc(/C=N/NC(=O)c2cccc(Br)c2)cc1CSc1ccccn1	2%	-12%	-7%	0%	-6%	3%
c1ccc(Cn2nnc(CNc3ccccc3)c2-c2c(CNc3ccccc3)nnn2Cc2ccccc2)cc1	-5%	x	0%	-4%	-6%	x
COCC(C)Nc1ncnc2c1cnn2-c1ccc(C)c(C)c1 (stereo not given)	x	x	6.7µM*	x	x	x
COc1ccc(OCCCCn2c(-c3ccc(Cl)cc3)nc3ccccc3c2=O)cc1	x	-8%	3%	x	x	x
Cc1ccc(-c2nc3ccccc3o2)cc1NC(=S)NC(=O)c1cccs1	13%	x	u	18%	25%	x
Cc1cccc(NC(=S)NC(=O)/C=C/c2ccco2)c1	-29%	7%	u	u	-10%	0%
COc1cc(-c2csc(N3CCOCC3)n2)cc(OC)c1OC	1%	9%	-10%	6%	-1%	-2%
O=C(O)c1ccc(/C=N/Nc2ccc(C(F)(F)F)cn2)cc1	0.4µM*	13µM*	4.8µM*	u	u	-1%
COc1cc(/C=C2\C(=O)ON=C2c2ccccc2)cc(Br)c1O	-11%	x	u	18%	-13%	x
CC(=O)Nc1ccc2nc(SCC(=O)Nc3ccc(N4CCOCC4)c(Cl)c3)sc2c1	u	u	8.5µM*	0%	u	-6%
CCc1ccc(CNC(=O)C(CC)n2ccc3cc(S(=O)(=O)N4CCCCC4)ccc32)cc1 (stereo not given)	x	x	4%	x	x	x
CCOCC(=O)Nc1nc2ccc(OC)cc2s1	2µM*	11µM*	12µM*	5.2µM*	1.4µM*	-20%
CC1CCCCN1C(=O)COC(=O)CNC(=O)c1sc2ccccc2c1Cl (stereo not given)	0%	x	u	-2%	-4%	x
Nc1cccc2c1C(=O)N(C(=O)/C=C/c1cccc(F)c1)C2=O	-8%	15%	21µM*	0%	-4%	-5%
SMILES	NPC1 promoter act	SMN2 splice enh	FLuc counter	ELG1 genotox	Rab9 promoter act	Luc counter
O=C(c1ccco1)N1CCN(Cc2c(Cl)cccc2Cl)CC1	u	x	27µM*	u	3.2µM*	x
COc1cccc(C(=O)Nc2cccc(C(=O)NCC(C)C)c2)c1	0%	24%	u	0%	-3%	1%
Cc1sc2ncnc(N=Nc3c(O)[nH]c4ccccc34)c2c1C	16%	-13%	0.85µM*	3%	u	-4%
CC(C)(C)C(=O)Nc1ccc(-c2nc3ccccc3c(=O)o2)cc1	15%	x	0.11µM*	6%	21%	-22%
COC(=O)c1nc(-c2ccc(C)cc2)oc1N(C)C	11%	1%	19µM*	12%	10%	-12%
C/C(=N\NC(=O)c1ccc([N+](=O)[O-])cc1Cl)c1ccccc1	u	x	u	u	3.5µM*	0%
CCc1cc2c(SCC(=O)c3cccs3)ncnc2s1	22%	u	-12%	23µM*	7%	0%
CCCOCC(C)O (stereo not given)	x	-2%	x	x	x	x
Cc1cc2nc(-c3cccc(NC(=O)CSc4ccc(Cl)cc4)c3)oc2cc1C	x	1%	1.9µM*	x	x	x
Cc1cc(Br)ccc1NC(=O)CNC(=O)CN(C)C1CCS(=O)(=O)C1 (stereo not given)	1%	x	0%	1%	-1%	x
CC1=NN(c2ccccc2)C(=O)/C1=C/C=C/C=C/N(C)C	0%	-50%	u	-1%	-3%	u
CCOc1cc(NC(=S)NCCCN2CCOCC2)c(OCC)cc1NC(=O)C1CC1	1%	0%[1.84 µM]	4%	2%	0%	-1%
O=C(NCCc1ccc(F)cc1)C(=O)NCC1CCCN1S(=O)(=O)c1cccs1 (stereo not given)	-7%	x	-1%	-8%	-2%	x
CCOC(=O)N/N=C1\CCc2ccccc21	26%	16µM*	u	u	29%	-14%
N#C/C(=C\Nc1ccc2c(c1)OCCO2)c1nc2ccccc2[nH]1	u	-29%	15µM*	-2%	u	1%
O=C(NCCCn1ccnc1)/C(=C\c1ccc(Br)cc1)NC(=O)c1ccccc1	-2%	x	3%	-3%	3%	x
COc1ccc(C(=O)CC2SC(N)=NC2=O)cc1 (stereo not given)	5%	x	-11%	5%	-6%	x
COc1ccc(N2CCOCC2)c(NC(=O)c2ccc3c(c2)OCO3)c1	-2%	x	-15%	6%	-1%	x
CCc1ccc2oc(-c3ccc(OC)cc3)cc(=Nc3c(C)n(C)n(-c4ccccc4)c3=O)c2c1	u	-104%	8.5µM*	-14%	u	-4%
CC(OC(=O)c1ccc2c(c1)NC(=O)CS2)C(=O)c1ccc(F)cc1 (stereo not given)	x	x	x	0%	x	x
CCc1ccccc1-n1nnc(-c2nc(-c3ccccc3F)no2)c1C	x	x	1.2µM*	x	x	x
CCN(c1ccccc1)c1ncnc2c1cnn2-c1ccccc1	u	-59%	19µM*	21µM*	u	1%
COc1ccc2nc3sc(C(=O)NCc4cccs4)c(N)c3cc2c1	3.5µM*	3.5µM*	0.76µM*	u	4µM*	-8%
Brc1csc(/C=N/Nc2nc3ccccc3s2)c1	5µM*	2.8µM*	1.2µM*	u	3.2µM*	-4%
O=C(CCn1c(=O)oc2ccccc21)Nc1ccc2c(c1)OCCO2	u	x	19µM*	u	u	x
Cc1ccc(-c2cc(-c3c(C)nn(C)c(=O)c3N)[nH]n2)cc1	3%	x	u	6%	2%	x
CCc1ccc(OCc2ccc(C(=O)NCc3ccccn3)o2)cc1	u	5µM*	u	u	u	-1%
CC(=O)N1c2ccc(S(=O)(=O)NCC3CCC(C(=O)N4CC(C)CC(C)C4)CC3)cc2CC1C (stereo not given)	-8%	x	-1%	-2%[9.26 µM]	-4%	x
